Results: PubChem BioAssay (NCI)
This is part of a sample that, as a whole, favours compounds with a hit. Of some 83,000 tested, about 20% had one in any assay.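 Compound tested at a single concentration for 48 hours in 96-well plates; a percent growth value below 10 was scored as active.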 Activity calls are given as the source filed them.

Tested on: HL-60(TB) leukemia
Experiment: NCI-60 one-dose screen, 48 h (100 = growth as untreated, 0 = no growth, -100 = all killed)
Settings: 10 µM unless noted

Row | SMILES | growth
1 | CCN(CC)CCSCCCNc1c(C)cnc2cc(Cl)ccc12 | 69.1% (inactive)
2 | CCN(CC)CCN1C(=O)c2c(c3c4ccccc4[nH]c3c3[nH]c4ccccc4c23)C1=O | 98.7% (inactive)
3 | CCNS(=O)(=O)c1ccc(C)cc1 | 72% (inactive)
4 | CSc1nc2ccccc2cc1/C=C1/C=C(c2ccccc2)NC1=O | 85.7% (inactive)
5 | N=c1ccn2c(n1)OC1C(O)C(CO)OC12 (stereo not given) | 106% (inactive)
6 | CN(C)CCCSc1ccccc1NC1=C(Cl)C(=O)C(Nc2ccccc2SCCCN(C)C)=C(Cl)C1=O | -34.8% (active)
7 | Cc1cc(=NO)cc(C)n1O | 81.6% (inactive)
8 | COc1ccc(/C=C2\CCC3C(CCCC34OCCO4)C2=O)cc1 (stereo not given) | 78.3% (inactive)
9 | Cc1cccc(CN(Nc2ccccc2)c2ccccc2)n1 | 91.9% (inactive)
10 | COc1cc(NC(C)CN(CC(C)C)C(C)C)c2ncccc2c1 (stereo not given) | 101% (inactive)
11 | Nc1ccc(C(=O)Nc2cccc(C(=O)Nc3ccc4c(O)c(N=Nc5ccc(N=Nc6ccc(S(=O)(=O)O)cc6)cc5)c(S(=O)(=O)O)cc4c3)c2)cc1 | 89.1% (inactive)
12 | N=C(N)c1ccc(-c2ccc(-c3ccc(Cl)cc3Cl)s2)cc1 | -45.1% (active)
13 | CN(C)c1ccc(/C=C2\C=C(c3ccccc3)N(CCc3ccccc3)C2=O)cc1 | 74.5% (inactive)
14 | Nc1c(C(=O)Nc2ccccn2)sc2nc3c(cc12)C(O)CCC3 (stereo not given) | 9.6% (active)
15 | Cc1ccc(C(=O)Nc2ccccc2N)cc1 | -19.5% (active)
16 | Cn1c(C(N)=O)cc2c1-c1nc(Nc3ccccc3)ncc1CCC2 | 40.6% (inactive)
17 | N=C(N)c1ccc(-c2ccc(-c3ccc(Cl)cc3)o2)o1 | -53.5% (active)
18 | FC(F)(F)c1ccc(-c2ncc(-c3ccc(C(F)(F)F)cc3)c(NCc3cc(C(F)(F)F)cc(C(F)(F)F)c3)n2)cc1 | 71.7% (inactive)
19 | C=C(C)[C@@H]1CC[C@]2(C(=O)O)CC[C@]3(C)[C@H](CC[C@@H]4[C@@]5(C)CCC(NC(=O)c6cccc(OC(C)=O)c6OC(C)=O)C(C)(C)[C@@H]5CC[C@]43C)[C@@H]12 (stereo not given in full) | -13.1% (active)
20 | Cc1c(C(=O)OCCCCOC(=O)c2c(C)n(C)c3scc[n+]23)[n+]2ccsc2n1C | 87.1% (inactive)

Row | SMILES | growth
21 | O=C1C(=O)c2c(nc3ccc(Br)cn23)-c2ccccc21 | -58.2% (active)
22 | COc1ccc(/C=C/C(=O)c2cc3c(N)c(C(=O)Nc4ccc(OC)cc4)sc3nc2C)cc1 | 2.26% (active)
23 | C=C(C)[C@@H]1CC[C@]2(C)[C@H](CC=C3[C@@H]4CC(C)(C)CC[C@]4(C(=O)OC)CC[C@]32C)[C@@]1(C)CC/C(N)=N/O | 2.39% (active)
24 | COc1ccc(N=C2CSc3nnc(-c4cc(F)c(Cl)cc4Cl)n3N2)cc1 | -48% (active)
25 | COc1cccc(/C=N/NC(=S)NC2CC3CCC2C3)c1O (stereo not given) | 71.3% (inactive)
26 | Cc1nc2cc(Nc3nc(Nc4ccc(F)cc4)nc(-c4ccc(Cl)cc4)n3)ccc2n1Cc1ccccc1 | -29.6% (active)
27 | O=C(Nc1ncc(Cc2cc(C(F)(F)F)ccc2Cl)s1)c1cccs1 | 30.6% (inactive)
28 | C=CC(=O)N[C@H](/C=C/C(=O)OCC)Cc1ccc(-c2cc(Cl)cc(Cl)c2)cc1 | 76.5% (inactive)
29 | O=C1C(Cl)=C(N=Nc2c(Cl)c(O)c3ccccc3c2O)C(=O)c2ccccc21 | 90.7% (inactive)
30 | CCN(CC)CCSc1c2ccc(Cl)cc2nc2ccc(OC)cc12 | 68.8% (inactive)
31 | CN(Cc1ccccc1)c1ccc(SC#N)cc1 | 17.5% (inactive)
32 | O=C(Oc1ccc(Cl)cc1[N+](=O)[O-])Oc1ccc(Cl)cc1[N+](=O)[O-] | 95.7% (inactive)
33 | CCN(CC)CCCCCNc1cc(OC(=O)c2ccccc2)cc2cccnc12 | 79.8% (inactive)
34 | CCNCCCCNCCCCNCCCCNCCCCNCC | 127% (inactive)
35 | CCC1CCCCN1C(=S)N/N=C(\C)c1ccccn1 (stereo not given) | 8.04% (active)
36 | O=C1OCC2=C1C(c1cccc(C(F)(F)F)c1)c1cc3c(cc1N2CCO)CCC3 (stereo not given) | -25.2% (active)
37 | CCOc1cccnc1/C=N/NC(N)=S | -17% (active)
38 | CN1CCN(c2ccc(-c3cc4c(Nc5ccc(F)c(Cl)c5)ncnn4c3)cc2)CC1 | 1.68% (active)
39 | Cn1c2ccccc2c2c3c(c4c5ccccc5[nH]c4c21)C(=O)N(N)C3=O | 81.8% (inactive)
40 | C=C1C(=O)O[C@H]2[C@H]1CC/C(COC(=O)N[C@H](Cc1c[nH]c3ccccc13)C(=O)OC)=C\CC[C@@]1(C)O[C@@H]21 | -58% (active)
